BL2 CD40 inh – CD40 pathway inhibition in BL2 cells | AID 1053188 | inhibition, % at 10 µM | BL2 NF-kB luciferase reporter, CD40L-induced, 4 h | actives 0.94% (n = 83,000);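 active = mean inhibition of at least 50% with a set share of replicates also reaching that level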;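 also: 0% = neutral control wells and 100% = IKK inhibitor VII at 50 µM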
Active calls of the source: *; ! = not confirmed by another sample; [ ] = another dose, or the depositor's remark. Many of the other results were omitted from the sample, so hits are more common in it than they were.

SMILES	BL2 CD40 inh
CC(=O)NC[C@@H]1[C@@H](c2ccc(C3=CCCC3)cc2)[C@@H](CO)N1C(=O)CN(C)C	-16[25 µM]
COc1ccc(N2CCN(C(=O)COc3cccc4ccccc34)CC2)cc1	-6
CC(C)NC(=O)N(C)C[C@@H]1Oc2ccc(N)cc2C(=O)N(C)C[C@H]1C	3
Cc1cccc(S(=O)(=O)N2C[C@H](O)COC[C@H]3O[C@H](CC(=O)Nc4ccccc4)CC[C@@H]32)c1	10[25 µM]
C[C@H](CO)N1C[C@H](C)[C@@H](CN(C)Cc2ccc(C(=O)O)cc2)Oc2ccc(NS(=O)(=O)c3cccs3)cc2C1=O	0[25 µM]
CC(=O)Nc1ccc([N+](=O)[O-])cn1	-2
CN1C(=O)c2cc(NC(=O)c3cccc(F)c3)ccc2OC[C@H]2O[C@@H](CC(=O)NCc3ccccc3Cl)CC[C@H]21	16[25 µM]
OC[C@@H]1[C@@H](c2ccccc2)C2(CN(Cc3ccccn3)C2)N1CCC(F)(F)F	-12[25 µM]
CCC(=O)c1ccc2c(c1)OCCO2	0
CC(C)C#Cc1ccc([C@H]2[C@@H](CO)N(C(=O)c3ccccn3)[C@H]2C#N)cc1	60*[25 µM]
N#C[C@H]1[C@@H](c2ccc(C#Cc3ccccc3F)cc2)[C@@H](CO)N1C(=O)C1CCC1	8
COc1ccc2c3c(n(C)c2c1)[C@@H](CO)N(Cc1cccc(Cl)c1)CC31CCN(C(=O)C2CC2)CC1	25[25 µM]
Cc1cc(Nc2cccc([N+](=O)[O-])c2)n2c(nc3ccccc32)c1C#N	78*
N#C[C@@H]1[C@H](c2ccc(C#Cc3ccc(F)cc3)cc2)[C@@H](CO)N1C(=O)C1CCC1	90*[25 µM]
C[C@H]1CN([C@@H](C)CO)C(=O)Cc2cc(NS(=O)(=O)c3ccc(F)cc3)ccc2O[C@H]1CN(C)Cc1ccncc1	-4[25 µM]
CCc1nc(N)c(C#N)c(-c2cccc3ccccc23)c1C	4
CCCNC(=O)N1[C@H](C#N)[C@H](c2ccc(C#Cc3cccc(F)c3)cc2)[C@H]1CO	77*[25 µM]
Cc1onc(-c2ccccc2)c1C(=O)Oc1ccccc1	12
CN1CCN(C(=O)C[C@H]2C[C@@H]3c4cc(NC(=O)C5CCC5)ccc4O[C@@H]3[C@@H](CO)O2)CC1	-3[25 µM]
C[C@@H]1CN(C)C(=O)c2cc(N)ccc2O[C@H]1CN(C)C(=O)OC(C)(C)C	0
CC(=O)N1C[C@@H]2C(c3ccccc3)[C@H](C1)N2C(C)=O (some centres not stated)	-1
O=C(O)c1ccc2c3c(cccc13)C(=O)N(c1cccc3ccccc13)C2=O	1
CCc1cnc(N2[C@H](C#N)[C@H](c3ccc(C#Cc4ccccc4F)cc3)[C@@H]2CO)s1	7[25 µM]
CC(C)[C@H]1C(=O)N[C@@H](c2ccc3c(c2)OCO3)CC=CC[C@@H](C)Oc2ccccc2C(=O)N1C (mixture of isomers)	1
O=C(NC1CCCCC1)[C@@H]1[C@@H](CO)[C@@H]2Cn3c(ccc(-c4ccccc4)c3=O)[C@H]1N2	0
SMILES	BL2 CD40 inh
COc1ccccc1C(=O)N1C[C@H]2[C@@H](c3ccccc31)[C@H](CO)N2C(=O)C1CCOCC1	11[25 µM]
CC(=O)N1C[C@@H]2C(c3ccccc3)[C@H](C1)N2S(C)(=O)=O (some centres not stated)	9
COc1ccccc1C(=O)N1C[C@@H]2[C@H](c3ccccc31)[C@@H](CO)N2C(=O)C1CCCC1	3
CC(=O)OC1CCC2(C)C(CCC3C4CC=C(C(C)=O)C4(C)OC(=O)CC32)C1 (configuration not stated)	98*
N#C[C@@H]1[C@H](c2ccc(C#Cc3ccccc3F)cc2)[C@@H](CO)N1C(=O)c1cccnc1	78*[25 µM]
CCCNC(=O)N[C@H]1CC[C@@H](CCn2cc(C3CCCC3)nn2)O[C@@H]1CO	-1
N#C[C@H]1[C@@H](c2ccc(C#CC3CC3)cc2)[C@@H](CO)N1C(=O)Nc1ccc(F)cc1	2
Cc1cc(OCC(=O)OCC(=O)NCc2ccco2)ccc1Cl	31*
CCC(=O)N1[C@H](CO)[C@@H](c2ccc(C3=CCCC3)cc2)[C@H]1CNC(=O)CN(C)C	-1
O=C(Nc1cc(F)ccc1F)N1CC(=O)N2[C@H](CO)[C@@H](c3ccc(/C=C/c4ccccc4)cc3)[C@@H]2C1	-11[25 µM]
O=C(Cc1ccccc1)N1CC[C@@H]2[C@H](CO)Nc3ccc(-c4cccc(F)c4)cc3[C@@H]21	-22[25 µM]
O=C(Cc1ccccn1)N1CC(=O)N2[C@H](CO)[C@@H](c3ccc(C#CC4CCCC4)cc3)[C@@H]2C1	0
O=C(Nc1cc(F)ccc1F)N[C@H]1CC[C@H](CCn2cc(C3CCCC3)nn2)O[C@H]1CO	2
CO[C@@H](C(=O)N(C)C[C@@H]1OCc2ccccc2-c2c(n(C)c3ccccc23)C(=O)N([C@@H](C)CO)C[C@@H]1C)c1ccccc1	-8[25 µM]
C[C@@H]1CN([C@@H](C)CO)C(=O)c2c(c3ccccc3n2C)-c2ccccc2CO[C@H]1CN(C)Cc1ccc(C(F)(F)F)cc1	11
C=C1C(=O)OC2C=C(CO)C3OC3C3OC3(C)CC(OC(=O)/C(=C/C)COC(C)=O)C12 (configuration not stated)	101*
N#C[C@@H]1[C@H](c2ccc(C#CC3CCCCC3)cc2)[C@@H](CO)N1C(=O)Nc1ccc(F)cc1	77*[25 µM]
CN(C)C(=O)c1cccc(-c2ccc3c(c2)[C@@H]2[C@@H](CCN2C(=O)c2ccc4c(c2)OCO4)[C@H](CO)N3)c1	-46[25 µM]
C[C@H](CO)N1C[C@H](C)[C@H](CN(C)C(=O)NC2CCCCC2)Oc2ccc(NS(=O)(=O)c3cn(C)cn3)cc2CC1=O	2[25 µM]
COC(=O)C1C(C(=O)OC)C1(c1ccccc1)c1ccccc1 (configuration not stated)	3
c1ccc(-c2noc(-c3cccnc3)n2)nc1	-3
C[C@H]1CCCCO[C@H](CN(C)S(=O)(=O)c2cn(C)cn2)[C@@H](C)CN([C@@H](C)CO)C(=O)c2cc(N(C)C)ccc2O1	-12[25 µM]
CN1c2ccc(-c3ccccc3F)cc2[C@H]2[C@H](CCN2C(=O)c2ccccn2)[C@@H]1CO	-38[25 µM]
CC(=O)Nc1cccc2c1O[C@H](CN(C)C(=O)OC(C)(C)C)[C@H](C)CN(C)C2=O	-1
COc1ccccc1NC(=O)N1C[C@H]2[C@@H](c3ccccc31)[C@@H](CO)N2C(=O)c1ccccc1	4[25 µM]
SMILES	BL2 CD40 inh
CCN(CC)c1ccc(C(NC(=O)C(C)C)c2ccc3cccnc3c2O)cc1 (configuration not stated)	75*
C[C@H]1CN([C@@H](C)CO)C(=O)c2c(c3ccccc3n2C)-c2ccccc2CO[C@@H]1CN(C)C(=O)c1cc(Cl)cc(Cl)c1	40[25 µM]
COc1cccc(C=NNC(=O)c2ccncc2)c1O	-38
C[C@@H]1CN([C@H](C)CO)C(=O)Cc2cc(NS(=O)(=O)c3ccc(F)cc3)ccc2O[C@H]1CN(C)CC1CCCCC1	59*
FC(F)(F)CN1C[C@@H]2C(c3ccccc3)[C@H](C1)N2CC(F)(F)F (some centres not stated)	1
C[C@H](CO)N1C[C@H](C)[C@@H](CN(C)S(=O)(=O)c2ccccc2)OCCCC[C@H](C)Oc2ccc(NS(=O)(=O)c3ccc(Cl)cc3)cc2C1=O	6
C[C@H](CO)N1C[C@H](C)[C@@H](CN(C)C(=O)C2CCCCC2)OCCCC[C@H](C)Oc2ccc(NC(=O)Nc3ccc(C(F)(F)F)cc3)cc2C1=O	3
COCC(=O)N1[C@H](C#N)[C@@H](c2ccccc2-c2ccccc2F)[C@H]1CO	-3[25 µM]
O=C(c1ccc(F)cc1)N1CC(=O)N2[C@H](CO)[C@H](c3ccc(C#CCC4CCCC4)cc3)[C@H]2C1	38[25 µM]
CCOC(=O)c1cc2c(=Cc3ccc(N(C)C)cc3)c3ccccc3n2[n+]1C	24
COc1ccc(C=Cc2ccc3ccccc3n2)c(OC)c1	49*
COc1cccc(-c2cc3nc4c(c(NCC(C)(C)CN(C)C)n3n2)CCCC4)c1	63*
COc1ccc(/C=N/Nc2ncccc2[N+](=O)[O-])c(OC)c1	68*
O=C(CCN1CCCCC1)NCC[C@@H]1CC[C@H](NC(=O)C2CCCCC2)[C@H](CO)O1	1
O=C(Nc1cccc(Cl)c1)N[C@@H]1CC[C@@H](CCNC(=O)C2CCCC2)O[C@H]1CO	-3
CCCCC(C)Sc1nc2c([nH]1)c(=S)n(C)c(=O)n2C (configuration not stated)	-37
Cc1c(C#N)c(N)nc(Cl)c1C#N	3
C[C@H]1CN([C@@H](C)CO)C(=O)c2ccccc2-c2ccccc2CO[C@@H]1CN(C)C(=O)c1cc(Cl)cc(Cl)c1	15[25 µM]
CC(=O)N(C)C[C@H]1Oc2ccc(NC(=O)NC(C)C)cc2CC(=O)N(C)C[C@@H]1C	3

High-throughput results from PubChem.
